Among all 330,000 compounds or so, about 4,600 (1.4%) were called active. This is one part of a sample in which actives are shown more often than they occur.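 Rule for the calls: active = inhibition of 40% or more at the single tested concentration; inactive = the rest.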
Assay: wild-type TIM10 yeast growth inhibition – luminescence, uHTS, counter-screen for tim10-1 yeast inhibitor project, primary screen (AID 463195);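 note: wild-type TIM10 isogenic control strain grown at permissive 25 °C; 0% = DMSO yeast wells and 100% = minimal medium wells without yeast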
Conditions: S. cerevisiae TIM10 strain growth, BacTiter-Glo luminescence, 24 h; at 10 µM; stronger effect = higher value

**Q.** Which inhibition does the source give for `CC1=C(C(N)=O)C(c2ccc3c(c2)OCO3)n2nc(-c3cccc(C)c3)nc2N1` (stereo not drawn) here?
**A.** 2.9% (inactive)

**Q.** For `COc1cc(NC(=O)C2CC(c3ccccc3O)=NO2)c(OC)cc1Cl` (stereo not drawn), which inhibition is on record?
**A.** -3.49% (inactive)

**Q.** For `CCN(C(=O)COC(=O)CCOc1cccc(C)c1)c1c(N)n(Cc2ccccc2)c(=O)[nH]c1=O`, which inhibition is on record?
**A.** -2.83% (inactive)

**Q.** Which inhibition does the source give for `COc1ccc(-c2oc3ncn(Cc4ccco4)c(=N)c3c2-c2ccc(OC)cc2)cc1` here?
**A.** 49% (active)

**Q.** Which inhibition does the source give for `CCCc1[nH]nc2c1C(c1ccc(Br)s1)C(C#N)=C(N)O2` (stereo not drawn) here?
**A.** 66.7% (active)

**Q.** For `O=S(=O)(ON(c1ccccc1)S(=O)(=O)c1ccccc1)c1ccccc1`, which inhibition is on record?
**A.** 45.9% (active)

**Q.** With `CCN(CCCCOC(=O)c1ccc(OC)c(OC)c1)C(C)Cc1ccc(OC)cc1` (stereo not drawn) as the molecule, how does the inhibition read?
**A.** -1.12% (inactive)

**Q.** With `O=C(/C=C/Sc1ncn[nH]1)c1ccc(Cl)cc1` as the molecule, how does the inhibition read?
**A.** 73.5% (active)

**Q.** With `C=CCO/N=C/C1=C(O)C(C(=O)OC)C(C)(C)CC1=O` (stereo not drawn) as the molecule, how does the inhibition read?
**A.** 6.77% (inactive)

**Q.** For `O=C1OC[C@@H]2CCCN2C(=O)[C@H](CC(=O)N(CCO)Cc2ccccc2)C/C=C\CC[C@@H]1Cc1ccc(F)cc1`, which inhibition is on record?
**A.** 1.13% (inactive)

**Q.** Which inhibition does the source give for `Cc1nc2cc(C(F)(F)F)ccc2n1CCNc1nc(-c2cc(Cl)c(N)c(Cl)c2)cs1` here?
**A.** 3.25% (inactive)

**Q.** With `CCn1c(=O)c(C(=O)NCc2ccc3c(c2)OCO3)c(O)c2ccccc21` as the molecule, how does the inhibition read?
**A.** -11.9% (inactive)

**Q.** With `CSC1=N/C(=C\C=C\c2cccs2)C(=O)S1` as the molecule, how does the inhibition read?
**A.** 46.2% (active)

**Q.** For `COc1ccc(OCC(=O)OCCN(C)C)cc1`, which inhibition is on record?
**A.** 6.08% (inactive)

**Q.** Which inhibition does the source give for `CCOC(=O)c1c(NC(=O)CNC2CCCc3ccccc32)sc(C(N)=O)c1C` (stereo not drawn) here?
**A.** -2.7% (inactive)

**Q.** With `COc1ccccc1CNC(=O)C1CCN(C(=O)[C@@H]2Cc3ccccc3CN2)CC1` as the molecule, how does the inhibition read?
**A.** 6.93% (inactive)

**Q.** Which inhibition does the source give for `O=C(CN1CCC(O)(c2ccccc2)CC1)Nc1ccc2c(c1)OCCO2` here?
**A.** -4.11% (inactive)

**Q.** Which inhibition does the source give for `CCOc1ccccc1/C=c1\sc2nc(-c3ccco3)nn2c1=O` here?
**A.** 45% (active)

**Q.** Which inhibition does the source give for `CCN(CC(=O)NC(C)C)C(=O)CCNC(=O)c1ccc(Cl)cc1` here?
**A.** 10.6% (inactive)

**Q.** For `O=[N+]([O-])c1ccccc1/C=C/CN1CCCC(CO)C1` (stereo not drawn), which inhibition is on record?
**A.** -25% (inactive)

**Q.** Which inhibition does the source give for `CC(=NCc1ccco1)c1c(C(F)(F)F)[nH]n(-c2nc3ccccc3s2)c1=O` here?
**A.** 50.6% (active)

**Q.** With `COc1ccc(NC(=O)CC2C(=O)NC3CCCCC3N2C(=O)c2ccc(F)cc2)cc1` (stereo not drawn) as the molecule, how does the inhibition read?
**A.** -3.23% (inactive)

**Q.** For `CCOC(=O)c1cnc(SCc2nc(N)nc(Nc3ccc(OC)cc3)n2)nc1N`, which inhibition is on record?
**A.** 15.4% (inactive)

**Q.** Which inhibition does the source give for `Nc1cc(OC(=O)c2ccccc2Br)nn1S(=O)(=O)c1ccccc1` here?
**A.** 46.5% (active)

**Q.** For `CCN(Cc1nc2ccccc2c(=O)[nH]1)Cc1cc(=O)oc2cc(C)c(C)cc12`, which inhibition is on record?
**A.** -2.16% (inactive)

**Q.** For `CCCN(CCC)C(=S)Nc1cc(C(=O)OC)ccc1C(=O)OC`, which inhibition is on record?
**A.** -3.94% (inactive)

**Q.** For `COc1cc2ccccc2cc1C(=O)N1CCOCC1`, which inhibition is on record?
**A.** 5.86% (inactive)

**Q.** Which inhibition does the source give for `Cc1nc(NNC(=O)c2ccccc2)cc(-c2ccccc2)n1` here?
**A.** 10.7% (inactive)

**Q.** For `C=CCSc1nnc(N2C(=O)C(O)=C(C(=O)c3ccco3)C2c2ccc(F)cc2)s1` (stereo not drawn), which inhibition is on record?
**A.** 1.92% (inactive)

**Q.** With `Cc1ccc(C(=O)OCC(=O)NCc2cc(C)c(O)c(C)c2)cc1S(=O)(=O)N1CCCCC1` as the molecule, how does the inhibition read?
**A.** 0.371% (inactive)

**Q.** Which inhibition does the source give for `Clc1ccc(C2=CSC3=Nc4cccc5cccc(c45)N23)cc1` here?
**A.** 21.2% (inactive)

**Q.** Which inhibition does the source give for `Clc1nc(NC2CCCC2)nc(N2CCOCC2)n1` here?
**A.** 11.4% (inactive)

**Q.** Which inhibition does the source give for `CCc1ccccc1NC1c2ccccc2C(=O)N1c1cccnc1` (stereo not drawn) here?
**A.** -1.26% (inactive)

**Q.** For `COc1ccc(Oc2cn[nH]c2-c2ccc(OC)cc2O)cc1`, which inhibition is on record?
**A.** 45.7% (active)

**Q.** For `Cc1cc(N/N=C\c2ccc(Br)cc2)nc(-n2nc(C)cc2C)n1`, which inhibition is on record?
**A.** 28.7% (inactive)

**Q.** With `CCOC(=O)c1ccc(N2C(=O)CC(N3CC(C)OC(C)C3)C2=O)cc1` (stereo not drawn) as the molecule, how does the inhibition read?
**A.** 8.24% (inactive)

**Q.** With `CSC(=S)N/N=C/c1c[nH]c2ccccc12` as the molecule, how does the inhibition read?
**A.** 43.5% (active)

**Q.** For `COc1cccc(N2CC(NS(=O)(=O)c3ccc(Cl)cc3)CC2=O)c1` (stereo not drawn), which inhibition is on record?
**A.** -3.31% (inactive)

**Q.** With `O=C(Nc1ccc(NC(=O)c2cccs2)cn1)c1ccco1` as the molecule, how does the inhibition read?
**A.** 49.1% (active)

**Q.** Which inhibition does the source give for `S=C(NCC1COc2ccccc2O1)Nc1ccc(Br)cc1` (stereo not drawn) here?
**A.** -1.91% (inactive)

**Q.** For `COc1ccc(Nc2cc(=O)oc3ccccc23)cc1`, which inhibition is on record?
**A.** -15.1% (inactive)

**Q.** With `CCOC(=O)N/N=C/c1cn(Cc2ccccc2Cl)c2ccccc12` as the molecule, how does the inhibition read?
**A.** 22% (inactive)

**Q.** With `CCC1(CC)NC(=O)N(Cc2nc3ccccc3s2)C1=O` as the molecule, how does the inhibition read?
**A.** 0.882% (inactive)

**Q.** With `COc1ccccc1C(=O)COC(=O)CSCC(=O)Nc1cc(C)on1` as the molecule, how does the inhibition read?
**A.** 11.1% (inactive)

**Q.** For `O=C(c1snnc1-c1ccccc1)N1CCOCC1`, which inhibition is on record?
**A.** 15.4% (inactive)

**Q.** With `CCCCN(CC)CCCNC(=O)c1ccc(CSc2nc3ccncc3[nH]2)cc1` as the molecule, how does the inhibition read?
**A.** -7.87% (inactive)

**Q.** With `O=C(Nc1cccc(Cl)c1Cl)c1ccccc1NC(=O)C1CC=CCC1C(=O)O` (stereo not drawn) as the molecule, how does the inhibition read?
**A.** -0.652% (inactive)

**Q.** With `Cc1ccc(C(C)C)cc1OCC(=O)Nc1ccccc1N1CCCC1` as the molecule, how does the inhibition read?
**A.** -2.85% (inactive)

**Q.** For `CC(OC(=O)c1ccc2ccccc2n1)C(=O)c1ccccc1` (stereo not drawn), which inhibition is on record?
**A.** 3.19% (inactive)

**Q.** For `CC1(C)C(C=C(Cl)Cl)C1C(=O)N(Cc1ccc(Cl)cc1)C1CCS(=O)(=O)C1` (stereo not drawn), which inhibition is on record?
**A.** 17.4% (inactive)

**Q.** Which inhibition does the source give for `Cc1nnc(SCc2ccc(C(=O)c3ccc(Cl)cc3)o2)n1-c1ccccc1` here?
**A.** 7.12% (inactive)

**Q.** For `CC(C)CC(=O)NC(=S)Nc1cc(C(=O)O)ccc1Cl`, which inhibition is on record?
**A.** -4.57% (inactive)

**Q.** For `CN1C(=O)c2ccc(C(=O)Nc3ccc(Br)cn3)cc2C1=O`, which inhibition is on record?
**A.** 3.52% (inactive)

**Q.** With `COCCn1c(CN2CCC(Cc3ccccc3)CC2)nc2c1c(=O)n(C)c(=O)n2C` as the molecule, how does the inhibition read?
**A.** -0.058% (inactive)

**Q.** Which inhibition does the source give for `CNC(=O)NC(=O)C(OC(=O)c1cccc(S(=O)(=O)N2CCCCC2)c1)c1ccccc1` (stereo not drawn) here?
**A.** 15.5% (inactive)

**Q.** With `Cc1ccccc1NCC(=O)N/N=C\c1ccc([N+](=O)[O-])s1` as the molecule, how does the inhibition read?
**A.** 56% (active)

**Q.** Which inhibition does the source give for `COc1ccc(CNC(=O)/C(C#N)=C/c2cccc(OC)c2OC)cc1` here?
**A.** 70.4% (active)

**Q.** With `NC(=O)NC(=O)C(OC(=O)CCNS(=O)(=O)c1ccccc1)c1ccccc1` (stereo not drawn) as the molecule, how does the inhibition read?
**A.** 14.9% (inactive)

**Q.** Which inhibition does the source give for `CC(=O)c1cnc(-c2ccccc2)s1` here?
**A.** 12.3% (inactive)

**Q.** With `Cc1ccc(N(C(=O)c2sc(C)nc2C)C(C(=O)NC(C)(C)C)c2ccncc2)cc1` (stereo not drawn) as the molecule, how does the inhibition read?
**A.** -2.14% (inactive)

**Q.** For `O=C(Cn1nnc2ccccc2c1=O)NCc1ccc(Cl)cc1`, which inhibition is on record?
**A.** -13.1% (inactive)

**Q.** Which inhibition does the source give for `CCC(C)(C)NC(=O)CN(Cc1cccs1)C(=O)CNS(=O)(=O)c1ccc(F)cc1` here?
**A.** 3.15% (inactive)

**Q.** Which inhibition does the source give for `COc1ccc2[nH]cc(CCN3C(=O)c4ccc(C(=O)O)cc4C3=O)c2c1` here?
**A.** -1.99% (inactive)
